From the OligoGym collection

Biological target: CHID1
Assay: pooled miR-30 sensor sort-seq; sequence = guide strand
Settings: shRNA
Further: reference of the scale not given here.

Sequence	sensor-assay potency score (higher = more potent)
ATGCGCTGTAGAGTAGTCGTAG	-0.323
TGAAAACTGACTCTTCTCCAGC	-0.645
TTCGCCACTTGGACTTCGGGTC	-0.182
AAACTGACTCTTCTCCAGCAGC	-0.926
TGTAGAGTAGTCGTAGGTCATG	-1.27
TATCTCATCCTCACTGTCTAAG	-0.858
TTCAGTGTCTGGATGTACCTGG	0.597
TAGTCGTAGGTCATGAGGCTGA	-0.661
TTTGCCGAGCAGTAGCTGCGAT	-0.629
TTTGAGGTCCGTCACCACCAAA	-1.77
TCACTGTCTAAGACGTTCCGGA	-0.147
TAGTCCATACCATAGAAGTTGA	-1.13

Biological target: CHMP2A
Assay: as above
Settings: shRNA

Sequence	sensor-assay potency score (higher = more potent)
TCTAGTTTCTGTCGCTCGCGGT	-0.825
TTGAGTGTCTGGATCTTGAGGG	0.547
TTCATCTTCCTCATCACCCATG	-0.68
TTTCTGTCGCTCGCGGTCCAGC	-1.66
ATCATTCATCATCTCCTCCTTC	-0.0683
AAGTCTTTTGCCATGATGCGAA	-0.973
TTCAGCTGTCTGTTCATGGTGC	0.372
AACTTGCGCACATAGCGCCGGG	-1.16
TTGTTGGACTTGAGTGTCTGGA	-0.834
AAACTTGCGCACATAGCGCCGG	-0.531
TGCAATGATTTTCTTCTCCTGG	-0.535
TTCATGGCTTGTGCCATCGAGT	-1.33

Biological target: CHRM2
Assay: as above
Settings: shRNA

Sequence	sensor-assay potency score (higher = more potent)
TTCATCTCCATTCTGACCTGAA	0.399
TTCTTGTCCTTCTTTATCCTGC	-0.0112
TTTTGTGACACAGAAGTACCTG	0.758
TTTCATCTCCATTCTGACCTGA	0.602
TCATCTTCACAATCTTGCGGGC	-0.203
TTTGTGACACAGAAGTACCTGT	0.495
TTGGCTTCACTATCCTTCCTTG	-0.217
TTTGTGGTCCGCTTGACTGGGT	-0.403
TATTCTGCTTTTCATCTCCATT	-1.16
TTAGTCATCTTCACAATCTTGC	0.87
TTTTGTGGTCCGCTTGACTGGG	0.0688
TAGAAGGCTGCAATAGCCGTAC	-0.0525
TACATGAGTCACTTTTTGGGGT	-0.152
TTCTTTATCCTGCTCTTGCTGG	-0.363
